Measured values published in PubChem BioAssay AID602340 (Broad Institute, 2012).
About 2,600 (0.79%) of roughly 330,000 compounds were called active. This is one part of a sample in which actives are shown more often than they occur. A number with no mark means an inactive call.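 The calls were made as follows: active = mean ATP rescue above about 67%, or every replicate alone reaching that limit (limit read from the data, passing the limit was not always enough); inconclusive = no clear call, values can overlap the other calls; inactive = mean under the limit and some replicate under it.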

experiment: suppressors of statin myotoxicity in C2C12 myotubes, primary screen, cell-based, single point, plate reader (AID 602340); details: C2C12 myotubes + simvastatin, ATP luminescence, 48 h; at 7.49 µM; stronger effect = higher value; scaled: DMSO 0, geranylgeraniol control 100;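 also: myotubes were challenged with 10 µM simvastatin during compound exposure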

First: CN1CCCCN2[C@H](CO)[C@H](c3ccc(-c4ccc(F)cc4)cc3)[C@@H]2C1
Second: CCNC(=O)[C@H]1[C@H](CO)[C@H]2Cn3c(ccc(-c4ccc(OC)cc4)c3=O)[C@H]2N1Cc1ccccc1
The rescue of ATP level of the first is higher: 1.44% for the first, -6.11% for the second.

Going from `O=C(C[C@@H]1C=C[C@H](NC(=O)Nc2ccc3c(c2)OCO3)[C@H](CO)O1)NCc1ccccc1` to `O=C(C[C@@H]1C[C@@H]2c3cc(NC(=O)Nc4ccccc4F)ccc3O[C@@H]2[C@@H](CO)O1)NCCc1ccccc1`, the rescue of ATP level falls from 2.11% to -4.6%.

First: CO[C@@H]1CN(C)C(=O)c2ccc(NS(=O)(=O)c3cccc(Cl)c3)cc2OC[C@H](C)NC[C@H]1C
Second: CCCNC(=O)Nc1ccc2c(c1)C(=O)N(C)C[C@@H](OC)[C@@H](C)CN(C)[C@@H](C)CO2
The rescue of ATP level of the first is lower: 0.734% for the first, 0.886% for the second.

Going from `COc1ccccc1-c1ccc2c(c1)O[C@@H](CN(C)CC1CCOCC1)[C@H](C)CN([C@@H](C)CO)S2(=O)=O` to `CCCC#Cc1ccc2c(c1)O[C@@H](CN(C)CC1CC1)[C@@H](C)CN([C@H](C)CO)S2(=O)=O`, the rescue of ATP level rises from -91.2% to 33.5%.

First: CC(C)NC(=O)Nc1ccc2c(c1)CC(=O)N([C@H](C)CO)C[C@H](C)[C@@H](CN(C)C(=O)Nc1ccc(F)cc1)O2
Second: C[C@H]1CN([C@@H](C)CO)C(=O)CCCn2nncc2CO[C@H]1CN(C)Cc1cccc(C(=O)O)c1
The rescue of ATP level of the first is lower: -12.6% for the first, -4.85% for the second.

First: COc1ccc(NCCc2ccccn2)cc1
Second: COc1ccc(C)cc1NC(=O)NCc1ccccn1
The rescue of ATP level of the first is higher: -1.75% for the first, -3.96% for the second.

First: CCCN1[C@H](C(=O)N[C@H](C)c2ccccc2)[C@@H](CO)[C@@H]2Cn3c(ccc(-c4cccc(F)c4)c3=O)[C@@H]21
Second: C[C@@H]1CN([C@H](C)CO)C(=O)c2cc(C#Cc3ccncc3)cnc2O[C@H]1CN(C)Cc1ccncc1
The rescue of ATP level of the first is higher: 25.4% for the first, -5.15% for the second.

First: O=C(CSc1nnc(-c2ccccc2O)o1)NC1CCCCC1
Second: COc1ccccc1N1CCN(C(=O)CSc2nnc(-c3ccoc3C)o2)CC1
The rescue of ATP level of the first is lower: -6.5% for the first, 2.45% for the second.

Going from `O=C(NN=Cc1ccccc1O)C(=O)NN=Cc1ccccc1O` to `CCS(=O)(=O)N1[C@H](CO)[C@@H](c2ccc(C#CC(C)C)cc2)[C@@H]1C#N`, the rescue of ATP level falls from 1.41% to -1.94%.

`Cc1noc(C)c1NC(=O)N[C@H]1CC[C@H](CC(=O)N2CCCCC2)O[C@@H]1CO` showed a rescue of ATP level of 0.234%.

For `COc1ccc2ccccc2c1CNCc1ccccn1`, the rescue of ATP level was 88.1% (active).
With `COc1ccccc1-c1nnc(SCC(=O)N2CC(C)CC(C)C2)o1` (stereo unspecified) the rescue of ATP level was 120% (active).
